# AmpC detergent: blocks E. coli AmpC beta-lactamase in detergent assay; AmpC hydrolysis of nitrocefin, absorbance 480 nm, 0.01% Triton; actives 0.041% (n = 370,000); Potency, µM (highest dose often 114 µM), for inactives: at the top dose activity change, negative = inhibition, usual class: inhibitors; P00811; AID 485294;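 note: 0% = no-compound wells and -100% = no-enzyme wells; nearly all actives have a fitted effect of over 25% in size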
# Target sequence (P00811 whole entry, looked up): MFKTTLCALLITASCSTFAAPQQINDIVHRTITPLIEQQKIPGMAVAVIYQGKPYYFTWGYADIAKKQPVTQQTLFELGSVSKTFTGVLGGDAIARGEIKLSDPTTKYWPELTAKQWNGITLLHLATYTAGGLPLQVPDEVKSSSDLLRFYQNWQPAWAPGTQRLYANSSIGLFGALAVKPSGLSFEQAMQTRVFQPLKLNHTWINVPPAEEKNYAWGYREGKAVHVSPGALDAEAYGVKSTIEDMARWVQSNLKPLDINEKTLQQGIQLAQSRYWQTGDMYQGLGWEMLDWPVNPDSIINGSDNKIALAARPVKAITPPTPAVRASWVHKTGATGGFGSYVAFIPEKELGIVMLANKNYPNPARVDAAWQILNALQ
#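 AmpC (5.3 nM in the dispensed reagent) in 20 mM phosphate pH 7.0 with 0.01% (detergent screen) or 0.0001% Triton X-100 was preincubated with compounds for 15 min at room temperature. Nitrocefin was then added from an 800 uM solution, and hydrolysis was followed at 480 nm.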
# Sm TGR inh: S. mansoni TGR enzyme inhibition | actives 3% (n = 360,000) | purified TGR, DTNB reduction, TNB absorbance 405 nm | AID 485364 | Potency, µM (doses to about 114 µM), for inactives: at the highest dose activity change, negative = inhibition, actives largely listed as inhibitors | Q962Y6; note: nearly all actives have a fitted effect of over 60% in size
#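 TGR 20 nM + NADPH 100 uM (dispensed conc.), cpd preinc 15 min RT; start with NADPH (500 uM addition) then DTNB (15 mM addition). Kinetic TNB absorbance, 405 nm filter. Four-parameter Hill fit across titration.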
# AmpC inh no detg: blocks E. coli AmpC beta-lactamase in detergent-free assay; P00811; AmpC nitrocefin hydrolysis, absorbance 480 nm, 0.0001% Triton; Potency, µM (series often up to 57.1 µM), inactives show top-dose activity change, negative = inhibition, usual class: inhibitors; actives 0.52% (n = 330,000);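 note: plate controls were no compound for no effect and no enzyme for full effect; nearly all actives have a fitted effect of over 20% in size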
#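 20 mM phosphate pH 7.0 + 0.01% (detergent screen) or 0.0001% Triton X-100; 5.3 nM AmpC reagent; cpd preinc 15 min RT; nitrocefin (800 uM stock) to start; A480 q20 s × 4 min; Activity was normalised to no-enzyme and no-compound control wells.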
# An asterisk follows results filed as active; ? = inconclusive; . = not tested or not shown; [ ] = dose if it differs, or a comment. Rows were chosen to be rich in hits. Some 3.3% of all compounds tested hit in one or more screens of this group. Calls come from the whole dose curve; as a rule, active = well fitted curve in the direction sought with a large enough effect; inconclusive = small, poorly fitted or top-dose-only effect, or another doubt; inactive = no such curve, though single readings can be large; an effect the other way counts as inactive or inconclusive. Unless noted, % is set by controls: 0 for no effect and ±100 for the full control effect; potency is the fitted concentration of half-maximal effect.
SMILES,AmpC detergent,Sm TGR inh,AmpC inh no detg
CCCCCOc1ccc(C(=O)Nc2ccc(N3CCOCC3)cc2N2CCOCC2)cc1,?,-5%,-13%
CC(=O)N1CCN(C(=O)c2ccco2)CC1,-8%,-11%,0%
Cc1nn(CC(=O)NC2C(=O)N3C(C(=O)O)=C(CSc4nnnn4C)CSC23)cc1Br (configuration not stated),-1%,20µM*,-10%
Cc1ccc(C(=O)N2CCC(C(=O)c3ccc(Cl)cc3)CC2)cc1,?,-2%,47%
Cc1ccc(S(=O)(=O)NC(=NC2CCCCC2)c2ccc(Cl)cc2)cc1,1%,-7%,-11%
CCc1ccc(-n2nc(CO)c(C(=O)NCCc3ccccc3)n2)cc1,21%,3%,.
CCCOc1ccc(CNC(=O)CCCn2ncn3c(cc4sc(CC)cc43)c2=O)cc1,17%,5%,.
COC(=O)C(NC(=O)c1ccccc1C)(Nc1ncc(S(=O)(=O)c2ccc([N+](=O)[O-])cc2)s1)C(F)(F)F (configuration not stated),?,2%,-39%
CC(=O)Nc1ccc(C(=O)NCCc2ccccc2)cc1,-10%,5µM*,-2%
Cc1ccc(Nc2ncnc3nc[nH]c23)cc1Cl,-15%,4%,6%
CCOCCCNC(=O)c1cc(C)nn1-c1ccccc1,?,-7%,3.2µM*
O=C(CC1C(=O)NCCN1Cc1ccc(Cl)c(F)c1)NC1CCCCC1 (configuration not stated),2%,-23%,30%
Cc1cccc(/C=C(\C(=O)O)c2ccc(S(=O)(=O)N3CCCC3)s2)c1,.,.,32µM*
O=C(Cn1cc2c(n1)CCCC2)NC1CCCCCC1,?,7%,-59%
O=C(N/N=C1/CCSC1)c1cc(Br)ccc1O,-4%,.,-58%
CC(=O)N1N=C(c2c(-c3ccccc3)c3cc(C)ccc3[nH]c2=O)CC1c1ccco1 (configuration not stated),-5%,-26%,15%
CCN=C1SC(C(=O)Nc2cccc(C)c2)CC(=O)N1CC (configuration not stated),?,-20%,-9%
O=C(NN=C1CCCC1)c1cc(Br)ccc1O,?,1%,7.9µM*
COc1cc(-c2nc3nc[nH]n3c2Nc2ccc(C(C)C)cc2)ccc1O,11%,14µM*,.
O=[N+]([O-])c1ccc(/C=N/NC(=S)Nc2ccc(Cl)cc2Cl)s1,-4%,45µM*,14µM*
Cn1nnc2cc(C(=O)NCc3ccco3)ccc21,-4%,40µM*,.
COc1cccc(N(C(=O)c2snc(C(N)=O)c2N)C(C(=O)NCC2CCCO2)c2cccs2)c1 (configuration not stated),1%,-2%,80%
CCOC(=O)/C=C1\Nc2ccccc2SC1=O,-10%,-12%,20µM*
CCn1cc(C(=O)N2CCN(c3cc(C)ccc3C)CC2)c(=O)c2cc(S(=O)(=O)N3CCCCC3)ccc21,2%,2%,.
COCCCn1c(SCC(=O)NC2CCCC2)nnc1-c1ccco1,3%,40µM*,-22%
SMILES,AmpC detergent,Sm TGR inh,AmpC inh no detg
CCOc1ccccc1-c1nc(C(N)=O)c2c(n1)n(-c1ccc3c(c1)OCO3)c(=O)n2C,3%,9%,.
NC(Cc1ccc(O)c([N+](=O)[O-])c1)C(=O)O (configuration not stated),0%,-1%,-26%
COCCN(C(=O)c1cc(-c2ccco2)nc2ccccc12)c1c(N)n(Cc2ccccc2)c(=O)[nH]c1=O,.,.,-12%
O=C(/C=C/c1ccco1)c1ccccc1O,5%,32µM*,-29%
NS(=O)(=O)c1cccc(NC(=O)COC(=O)Cn2cc(C(F)(F)F)ccc2=O)c1,-4%,1%,-29%
Cc1cccc(N2CSC3=C(C#N)C(c4ccc(C)o4)CC(=O)N3C2)c1 (configuration not stated),?,11µM*,-46%
COc1cc2c(cc1OC)CN(CC(=O)Nc1ccc(S(=O)(=O)N3CCCC3)cc1)CC2,-6%,-6%,125%
CSc1oc(-c2ccc(F)cc2)nc1S(=O)(=O)c1ccccc1,1%,-1%,-16%
O=C(CSc1nnc2c(n1)[nH]c1ccccc12)Nc1nncs1,-7%,7%,159%
CC(=O)c1sc(NC(=O)c2c(-c3ccccc3)c(-c3ccccc3)nn(C)c2=O)nc1C,15%,-3%,.
CC(C)CNC(=O)COC(=O)CCC(=O)c1cccs1,-3%,0%,-9%
O=C(N/N=C/C(Br)=C/c1ccccc1)c1cc(-c2ccco2)[nH]n1,2%,.,20µM*
